In all, about 350,000 compounds went through this assay and about 2,700 (0.77%) were called active. Many of the other results were omitted from the sample, so actives are more common in it than they were. Values without a mark were called inactive.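 How the source made its calls: active means inhibition reaching at least a set limit at 20 µM in the primary screen (cut at about 59% in these data); inactive means the rest.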

Results on 30 molecules are retold here after PubChem BioAssay AID504690 (Sanford-Burnham Center for Chemical Genomics, 2011).

For this assay, the system named is glucose-6-phosphate dehydrogenase-6-phosphogluconolactonase (Plasmodium falciparum 3D7). The assay is described as follows: PfG6PD enzyme inhibitors, primary screen, biochemical, fluorescence intensity, uHTS (AID 504690).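 Further: 0% = DMSO wells with substrate and 100% = DMSO wells lacking glucose-6-phosphate.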 To be noted: PfGluPho enzyme, NADPH resazurin-diaphorase fluorescence; at 20 µM; active compounds read high. Background: The colour change of resazurin is a common sign of viable cells or microbes.
`Cc1cc(C)c2c(c1)NP(=S)(c1ccccc1)N2` (stereo not given): the inhibition (in general, the change of the read-out against control, counted positive when it falls) is 63.6% (active).

With `CCOCCc1c(O)[nH]c(=S)[nH]c1=O`, the inhibition is 21.3%.

For `CN1CCN(c2cc(N3CCNCC3)ccc2[N+](=O)[O-])CC1`, the inhibition was 1.22%.

As to `CCOP(=O)(OCC)C(NC(=O)c1ccc(C)cc1)C(Cl)(Cl)Cl` (stereo not given), the inhibition is 1.69%.

With `CCC1(C)CC(CCNCc2ccc(N(C)C)cc2)(c2ccc(F)cc2)CCO1` (stereo not given), the inhibition was -7.55%.

On to `O=C(NCC(c1cccnc1)N1CCN(c2ccccc2)CC1)Oc1ccccc1` (stereo not given), for which the inhibition is 7.5%.

In the case of `O=C1NC(=O)N(c2ccccc2)C(=O)/C1=C/c1ccc([N+](=O)[O-])s1`, the inhibition was 64.8% (active).

With `c1ccc(C(CN2CCCCC2)c2ccccc2)cc1`, the inhibition is -1.44%.

Consider `COc1ccccc1C1=NCc2nnc(CSC)n2-c2ccc(Cl)cc21`, for which the inhibition is -31.3%.

For the molecule `O=C(CSC1c2ccccc2-c2ccccc21)N/N=C/c1ccccc1`, the inhibition was 62.4% (active).

Consider `COc1cccc(N2C(=O)NC(=O)/C(=C\c3ccc([N+](=O)[O-])s3)C2=O)c1`, for which the inhibition is 56%.

For `COc1ccc2c(c1)NP(=S)(c1ccccc1)N2` (stereo not given), the inhibition is 46.5%.

`C[C@]12CCCCC1=CC(=O)C1C2CC[C@@]2(C)C1C[C@@H](F)[C@@H]2O` (stereo not given in full): the inhibition is -7.47%.

As to `N#Cc1ccc(Cn2cc(C(=O)c3ccco3)c3ccccc32)cc1`, the inhibition was 4.04%.

In the case of `CCOP(=S)(OCC)C(O)CCCCCn1c(=O)c(F)cn(C2CCCO2)c1=O` (stereo not given), the inhibition is 11.4%.

Consider `COC(=O)C1=C(c2cccc(OCc3ccccc3)c2)C[C@@H]2CC[C@H]1N2C(=O)NCc1ccc(Br)cc1`, for which the inhibition is 9.43%.

In the case of `C/C=C/CC1(CC)C(=O)NC(=S)NC1=O`, the inhibition was -4.76%.

Take `COC(=O)N(c1ccc(OC)cc1)P1(=S)OCCC(C)O1` (stereo not given): the inhibition was 81.9% (active).

Take `Nc1ccc(C(=O)N/N=C2/CN3CCC2CC3)cc1`: the inhibition is -10.7%.

As to `O=C1NC(=O)N(CCc2ccc(F)cc2)C(=O)/C1=C/C=C/c1ccccc1`, the inhibition is 4.03%.

In the case of `COc1ccc(N2C(=O)/C(=C/c3ccco3)C(=O)NC2=S)cc1`, the inhibition was 23.2%.

On to `CC(=O)OC1C2(CC3N4C(=O)C5(CO)SSC4(CC31O)C(=O)N5C)OC(C)C(C)(C)C2=O` (stereo not given), for which the inhibition was 19.4%.

On to `O=C1NC(=O)N(Cc2ccco2)C(=O)/C1=C\c1ccc(-c2ccc(F)cc2)o1`, for which the inhibition was 72% (active).

Consider `C[C@@]1([C@@H](NP(=O)(c2ccccc2)c2ccccc2)c2ccccc2)C[C@H]1CCO`, for which the inhibition is -0.29%.

As for `COc1cccc(-c2nc3ccc(N4CCN(C)CC4)cc3[nH]2)c1`, the inhibition is 64.4% (active).

As for `CCOP(=S)(OCC)SCOC(=O)NCC(=O)OC`, the inhibition is -4.03%.

Consider `C=CCn1c(O)c(/C=N/N2CCOCC2)c(=O)[nH]c1=S`, for which the inhibition was -2.25%.

As to `Nc1ccc(Cc2ccc(N)c(Cl)c2)cc1Cl`, the inhibition is -5.41%.

As to `O=C1NC(=O)N(c2ccc(F)cc2)C(=O)/C1=C/c1ccc2c(c1)CCCN2Cc1ccccc1`, the inhibition was 18.3%.

`O=C(CN1CCCCC1)Nc1ccc(Br)cc1C(=O)c1ccccc1Cl`: the inhibition was 0.87%.
